Source: PubChem BioAssay
JMJD2A Tudor inh – blocks the human JMJD2A Tudor domain; AlphaScreen JMJD2A-Tudor / H3K4me3 peptide binding; Potency, µM (highest dose often 114 µM), for the others: top-dose activity change, negative = inhibition, actives largely listed as inhibitors; 390,000 tested, 4.4% active; further: on the % scale 0 is the no-effect control and ±100 the full control effect; nearly all actives have a fitted effect of over 50% in size
HP1b chromo inh – blocks HP1-beta chromodomain binding to methylated histone tails; AlphaScreen HP1-beta / biotin-H3K9me3 peptide binding; Potency, µM (titrated, usually from 114 µM), for the others: at the highest dose activity change, negative = inhibition, usual class: inhibitors; 390,000 tested, 0.56% active; further: nearly all actives have a fitted effect of over 70% in size
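Compound inhibition of the preformed complex between 50 nM HP1-beta and 50 nM biotinylated H3K9me3 peptide was read by AlphaScreen. Buffer was PBS pH 7.4 with 0.01% Tween-20. Incubations ran 30 min at room temperature, with 10 ug/mL donor/acceptor beads.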
BAZ2B block – blocks human BAZ2B | Q9UIF8 | AlphaScreen BAZ2B-H3K14Ac peptide displacement | Potency, µM (highest dose often 114 µM), for the others: at the highest dose activity change, negative = inhibition, most hits filed as inhibitors | 360,000 tested, 4.4% active | AID 504333; further: on the % scale 0 is the no-effect control and ±100 the full control effect; nearly all actives have a fitted effect of over 60% in size
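Protein-peptide AlphaScreen: BAZ2B 50 nM, b-H3K14Ac 50 nM, 1x PBS pH 7.4 + 0.01% Tween-20. Preincubation 30 min RT; cpd 30 min RT (top 110 uM); beads 20 min RT, light-protected.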
G9a block – blocks human histone lysine methyltransferase G9a. Q96KQ7. G9a H3K9 monomethylation, AlphaScreen, 2 h. Potency, µM (doses to about 102 µM), without a hit: top-dose activity, negative = inhibition, usual class: inhibitors. 350,000 tested, 8.8% active; further: on the % scale 0 is the no-effect control and ±100 the full control effect; nearly all actives have a fitted effect of over 75% in size
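Step 1: enzyme (final 20 nM) with compound, 15 min RT. Step 2: substrate peptide 500 nM and SAM 20 uM, 2 h RT. Step 3: anti-H3K9me1 antibody and AlphaScreen beads, 10 min, then plate read.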
Sfp inh – inhibitors of Bacillus subtilis Sfp phosphopantetheinyl transferase. Biochemical Sfp PPTase activity, qHTS. 310,000 tested, 3.5% active. Q9F4F7. Potency, µM, for inactives: largest response in the series, negative = inhibition, most hits filed as inhibitors;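 further: the enzyme is Sfp with the accession as filed and its product quenches rhodamine fluorescence; 0% = enzyme reaction without inhibitor and -100% = no enzyme wells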
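After 15 min at room temperature with compound, 15 nM Sfp received 5 uM rhodamine-CoA plus 12.5 uM BHQ-2-ybbR (50 mM Hepes pH 7.6, 10 mM MgCl2). Rate came from the fluorescence difference over 30 min, ex 525/em 598 nm.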
L3MBTL1 inh – inhibitors of human L3MBTL1. Q9Y468. Potency, µM (series often up to 57.1 µM), without a hit: top-dose activity, negative = inhibition, hits mostly inhibitors. AlphaScreen L3MBTL1–H3K9me1 peptide binding. 230,000 tested, 0.66% active; further: on the % scale 0 is the no-effect control and ±100 the full control effect; nearly all actives have a fitted effect of over 60% in size
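L3MBTL1 50 nM + b-AHA-H3(1-15)K9me1 75 nM, 30 min RT; compound added, 30 min RT; streptavidin donor/Ni-chelate acceptor beads 10 ug/mL each final, 30 min RT dark; AlphaScreen read.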
Numbers without * were called inactive; ? = inconclusive; . = no result given; [ ] = another dose, or the depositor's remark. Most compounds without a hit are left out; they make up all but 12% or so of the library. The call rests on the fitted dose curve; in most records, active means well fitted curve in the direction sought with a large enough effect; inconclusive means small, poorly fitted or top-dose-only effect, or another doubt; inactive means no such curve, though single readings can be large; an effect the other way counts as inactive or inconclusive. Potency means the concentration at half of the fitted maximal effect.

SMILES | JMJD2A Tudor inh | HP1b chromo inh | BAZ2B block | G9a block | Sfp inh | L3MBTL1 inh
Cc1ccc(/C=N/N2CCN(Cc3ccccc3)CC2)cc1 | 79µM* | -16% | ? | ? | 8% | -19%
CC(=O)Nc1nc(C)cs1 | -10% | 29% | -14% | 7% | 13% | 3%
CC(=O)c1cc2c(cc1NC(=O)c1cnn(-c3ccc(C)cc3)c1-n1cccc1)OCO2 | -7% | 17% | -5% | -23%[59 µM] | . | .
COC(=O)c1sccc1S(=O)(=O)N1CCN(c2cccc(C)c2C)CC1 | -8% | 17% | 3% | 30%[59 µM] | . | .
OCc1ccnc2c(O)cccc12 | 13µM* | -4% | 1.4µM* | -7%[2.33 µM] | 3% | -85%
CN1CCN(CC(=O)Nc2cc(N(C)C)nc3ccccc23)CC1 | -17% | 32% | ? | 50µM* | -13% | -4%
c1ccc(-c2nc(NCc3ccco3)c3ccccc3n2)nc1 | -34%[11.4 µM] | 25% | 45µM* | ? | 1% | ?
COc1ccc(N2CC(C)Cn3c2nc2c3c(=O)n(Cc3ccc(F)cc3)c(=O)n2C)c(OC)c1 (stereo unspecified) | -20%[57.1 µM] | -22% | ? | ? | ? | -5%
CCCCC(=O)NNC(=S)NC(=O)c1ccc(C)cc1 | -13% | 14% | 6% | 11µM* | ? | 12%
Cc1ccc2c(c1)nc(SCC(O)c1ccc(Br)cc1)n2C (stereo unspecified) | -9% | 22% | -3% | -22%[59 µM] | . | .
O=C(NO)c1ccccc1O | -25% | 53% | ? | 2µM* | -5% | 6%
Cc1noc2ncnc(N3CCN(c4ccccc4F)CC3)c12 | -5% | 31% | 10%[57.1 µM] | -1%[59 µM] | . | .
Cc1ccc(N2CC(C(=O)Nc3ccccc3C(=O)NC3CCCCC3)CC2=O)cc1 (stereo unspecified) | -10% | 30% | 2% | 1%[59 µM] | 12% | 3%
O=C(NCc1ccccn1)C1(C(F)(F)F)C/C(=C\Cc2ccccc2)CCCO1 (stereo unspecified) | 32µM* | -12% | . | . | 56µM* | .
O=C(CSc1ccc2c(c1)OCCO2)Nc1ncccc1O | 50µM* | 37% | ? | 5%[0.501 µM] | . | -8%
Cc1ccc(-n2nc(C(=O)NN)c(C)c(C#N)c2=O)cc1Cl | -23% | 31% | 0% | ? | -3% | .
O=C(CNC(=O)C1CCCCC1)OC(C(=O)Nc1cc(C(F)(F)F)ccc1Cl)c1ccccc1 (stereo unspecified) | -19% | . | . | . | . | .
Cc1ccccc1OCC(=O)NCC(=O)OCc1cccc2ccccc12 | -13%[57.1 µM] | 33%[57 µM] | . | . | . | .
Nc1ncnc2c1ncn2[C@@H]1O[C@H](C(=O)NC2CC2)[C@H](O)[C@H]1O | . | . | . | 18%[12.7 µM] | . | .
CCOc1cccc(/C=C2/NC(=O)N(CC(=O)Nc3cccc(C)c3)C2=O)c1O | -4% | 14% | 0% | -7%[59 µM] | 5% | -5%
COc1cccc(Nc2ncc3nc(-c4ccccc4)c(=O)n(C[C@H]4CCCO4)c3n2)c1 | . | . | . | -1%[12.7 µM] | 5% | .
O=C1CCN(N=Nc2cccc(Cl)c2)N1 | . | . | ? | 0.79µM* | 9% | .
Cc1ccc(S(=O)(=O)Nc2c(C(=O)O)[nH]c3ccccc23)c(C)c1 | 56µM* | ? | ? | ? | 18% | .
Cc1cccc(OCC(=O)Nc2ccc(Cl)c(-c3nc4ncccc4o3)c2)c1C | 4% | 40% | 5% | 5%[59 µM] | . | .
